According to PubChem BioAssay (Tox21):
Inconclusive results are not listed. Active and inactive are the calls of the source. The call rests on the fitted dose curve.

Molecular target: Acetylcholinesterase (Homo sapiens) (UniProt P22303)
Assay: Acetylcholinesterase (AChE) small molecule antagonists: enzyme-based qHTS assay (AID 1347397); further: nearly all actives have a fitted effect of over 55% in size
Conditions: Potency: AChE enzyme activity inhibition; series mostly up to 115 µM; activity change, negative = inhibition: at the top concentration
Summary of the method: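 rhAChE 50 mU/mL (dispensed) + cpd or DMSO, 30 min RT; add DTNB/acetylthiocholine cocktail, 10 min RT; colorimetric thiocholine readout. qHTS, 1536-well format.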
On the % scale 0 is the no-effect control and ±100 the full control effect.

Chain of Acetylcholinesterase (Homo sapiens) (P22303 whole entry, looked up): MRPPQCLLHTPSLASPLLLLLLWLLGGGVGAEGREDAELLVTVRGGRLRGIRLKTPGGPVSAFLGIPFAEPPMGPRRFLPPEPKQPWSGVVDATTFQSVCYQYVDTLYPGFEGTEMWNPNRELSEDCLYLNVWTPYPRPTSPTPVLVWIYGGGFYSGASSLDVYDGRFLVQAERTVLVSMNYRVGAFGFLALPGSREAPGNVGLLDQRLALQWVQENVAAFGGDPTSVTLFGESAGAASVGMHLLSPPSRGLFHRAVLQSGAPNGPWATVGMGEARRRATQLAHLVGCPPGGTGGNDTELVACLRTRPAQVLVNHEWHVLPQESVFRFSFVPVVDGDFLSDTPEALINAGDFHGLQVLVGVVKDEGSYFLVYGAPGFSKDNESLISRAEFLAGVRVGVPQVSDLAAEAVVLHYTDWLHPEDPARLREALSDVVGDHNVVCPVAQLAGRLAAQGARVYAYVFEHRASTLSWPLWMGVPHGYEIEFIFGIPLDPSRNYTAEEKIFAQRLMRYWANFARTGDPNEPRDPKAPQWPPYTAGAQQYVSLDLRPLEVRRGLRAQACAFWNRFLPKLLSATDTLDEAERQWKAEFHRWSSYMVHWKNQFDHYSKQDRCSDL

SMILES	Potency	activity change, negative = inhibition
O=C/C(Cl)=C(/Cl)C(=O)O	inactive	
O=c1[nH]c2ccccc2n1C1CCN(CCCC(c2ccc(F)cc2)c2ccc(F)cc2)CC1	inactive	
CCCCCCCCCBr		0.125% (inactive)
CCOCn1c(-c2ccc(Cl)cc2)c(C#N)c(Br)c1C(F)(F)F		-12.3% (inactive)
CC1(C)[C@H](C(=O)O[C@H](C#N)c2cccc(Oc3ccccc3)c2)[C@@H]1/C=C(\Cl)C(F)(F)F	inactive	
C[C@@H]1O[C@@H](O[C@H]2C[C@@H](O)[C@]3(CO)[C@H]4[C@H](O)C[C@]5(C)[C@@H](C6=CC(=O)OC6)CC[C@]5(O)[C@@H]4CC[C@]3(O)C2)[C@H](O)[C@H](O)[C@H]1O	inactive	
CC(C)Oc1cccc(NC(=O)c2ccccc2C(F)(F)F)c1		-2.9% (inactive)

Molecular target: Acetylcholinesterase (Homo sapiens) (UniProt P22303)
Assay: Acetylcholinesterase (AChE) small molecule antagonists: fluorescence cell-based qHTS assay (AID 1347398); further: nearly all actives have a fitted effect of over 50% in size; further: potency means the concentration at half of the fitted maximal effect
Conditions: SH-SY5Y cells; Potency: AChE activity; series mostly up to 115 µM; activity change, negative = inhibition: at the top concentration
Summary of the method: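 Read-out is Thiolite Green fluorescence at Ex/Em = 490/520 nm, formed by reaction with thiocholine released when cellular AChE in SH-SY5Y cells hydrolyzes acetylthiocholine. Compounds were preincubated 30 min at 37 C before substrate.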

SMILES	activity change, negative = inhibition	Potency
c1ccc2c(c1)OCC(C1=NCCN1)O2 (stereo not drawn)	0.104% [at 53.7 µM] (inactive)	
CC(C)CCCCCOC(=O)c1ccccc1C(=O)OCCCCCC(C)C	-14.6% (inactive)	
CC(C)CC(C)N (stereo not drawn)	1.14% (inactive)	
CCOC(=O)c1ccccc1S(=O)(=O)NC(=O)Nc1nc(Cl)cc(OC)n1	0.512% (inactive)	
Cn1cc(C2=C(c3cn(C4CCN(Cc5ccccn5)CC4)c4ccccc34)C(=O)NC2=O)c2ccccc21	-2.92% [at 53.7 µM] (inactive)	
CN(CCCC(O)c1cccnc1)N=O (stereo not drawn)	-8.93% (inactive)	
CC(C)N1C(=O)N(c2ccccc2)CSC1=NC(C)(C)C	6.34% (inactive)	
CCCCCCCCCCBr	3.85% (inactive)	
Nc1ccc(Sc2ccc(N)cc2)cc1	2.75% (inactive)	
N#CCCO	1.67% (inactive)	
Oc1ccc(C(c2ccc(O)cc2)(C(F)(F)F)C(F)(F)F)cc1		inactive
Brc1c(Br)c(Br)c(Oc2c(Br)c(Br)c(Br)c(Br)c2Br)c(Br)c1Br	6.2% [at 23.8 µM] (inactive)	
CN(C)S(=O)(=O)N(SC(F)(Cl)Cl)c1ccccc1		35.6 µM (active)
N#CC(Cl)Cl	0.769% (inactive)	
Nc1ccc(Cc2ccc(N)c(Cl)c2)cc1Cl	-12.7% (inactive)	
CCC(C)c1cc([N+](=O)[O-])cc([N+](=O)[O-])c1OC(=O)C=C(C)C (stereo not drawn)	-1.12% (inactive)	
Cc1cc(C)c(C2=C(OC(=O)CC(C)(C)C)C3(CCCC3)OC2=O)c(C)c1	-0.0696% (inactive)	
COc1ccc(N)cc1N	-14.4% [at 53.7 µM] (inactive)	

SMILES	activity change, negative = inhibition	Potency
S=C=Nc1cccc2ccccc12	5.52% (inactive)	
Nc1ccc(Cl)cc1C(=O)c1ccccc1	1.58% (inactive)	
CC(=[OH+])/C=C(/C)[O-].CC(=[OH+])/C=C(\C)[O-].CC(=[OH+])/C=C(\C)[O-].[Al]	0.566% (inactive)	
O=c1c(C2CC(c3ccc(-c4ccc(Br)cc4)cc3)Cc3ccccc32)c(O)sc2ccccc12 (stereo not drawn)	21.3% [at 53.7 µM] (inactive)	
O=C1C=CC(=O)c2ccccc21	-19.7% (inactive)	
S=C(SSC(=S)N1CCCCC1)N1CCCCC1		38.9 µM (active)
CCCCOP(=O)(CCCC)OCCCC	-20.3% (inactive)	
Nc1ccc([N+](=O)[O-])cc1Cl	-5.08% (inactive)	
O=C/C(Cl)=C(/Cl)C(=O)O		inactive
O=c1[nH]c2ccccc2n1C1CCN(CCCC(c2ccc(F)cc2)c2ccc(F)cc2)CC1		inactive
COc1ccc(OC)c(C=O)c1	2.36% (inactive)	
[Cl][Sb]([Cl])[Cl]	0.79% (inactive)	
CCCCCCCCCBr	0.633% (inactive)	
CC(C)(C)C(O)C(Oc1ccc(-c2ccccc2)cc1)n1cncn1 (stereo not drawn)	-18.8% (inactive)	
CCOCn1c(-c2ccc(Cl)cc2)c(C#N)c(Br)c1C(F)(F)F	-5.84% (inactive)	
CC1(C)[C@H](C(=O)O[C@H](C#N)c2cccc(Oc3ccccc3)c2)[C@@H]1/C=C(\Cl)C(F)(F)F		inactive
Clc1ccc(CCC(Cn2ccnc2)Sc2c(Cl)cccc2Cl)cc1 (stereo not drawn)	-10.5% [at 53.7 µM] (inactive)	
C[C@@H]1O[C@@H](O[C@H]2C[C@@H](O)[C@]3(CO)[C@H]4[C@H](O)C[C@]5(C)[C@@H](C6=CC(=O)OC6)CC[C@]5(O)[C@@H]4CC[C@]3(O)C2)[C@H](O)[C@H](O)[C@H]1O		inactive
